# Values without a mark were called inactive. The list shows a part of the results. Activity calls are given as the source filed them.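 Rule for the calls, unless noted: active = mean inhibition above a cutoff equal to the average over all tested compounds plus one standard deviation (cut at about 70% in these data); inactive = the rest.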
# How the values were obtained:
# [1] = biological target: Photoreceptor-specific nuclear receptor (Homo sapiens) (UniProt Q9Y5X4); assay: NR2E3 agonist confirmation in cells, cell-based, luminescence, CHO-S two-hybrid (AID 624378;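 active = average inhibition above a cutoff equal to the mean inhibition of all tested compounds plus one SD, cut at about 70% in these data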;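 note: 0% = DMSO in NR2E3 cells and 100% = DMSO in cells lacking NR2E3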); settings: CHO-S mammalian two-hybrid NR2E3-NCOR, luciferase luminescence; at 3.98 µM; active compounds read high
# [2] = GAL4-VP16 reporter modulators, confirmation, counter-screen for NR2E3 agonist project, cell-based, luminescence, CHO-S, high throughput (AID 624379); settings: CHO-S GAL4-VP16 luciferase reporter, at 3.98 µM, active compounds read high;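 note: luciferase from a UAS reporter driven by GAL4-VP16 transactivation; 0% = DMSO with VP16-transfected cells and 100% = DMSO with cells lacking VP16; higher means less reporter light so more repression of VP16 activity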
# [3] = Gal4-VP16 luciferase reporter inhibitors, counter-screen for COUP-TFII antagonist project, cell-based, luminescence, HEK293 (AID 687007; in the data active = inhibition above about 13%); settings: at 8.5 µM, active compounds read high
# [4] = biological target: COUP transcription factor 2 (Homo sapiens) (UniProt P24468); assay: NR2F2 transcriptional activity inhibitors, confirmation, cell-based, luciferase reporter, HEK293, triplicate (AID 687008;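 active = mean inhibition over three repeats above a set limit taken from the earlier primary screen, cut at about 38% in these data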;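 note: 100% = cells given the luciferase reporter alone without the COUP-TF2 vector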); settings: HEK293 NGFI-A luciferase reporter, luminescence; at 8.5 µM; active compounds read high
# [5] = StAR promoter reporter inhibitors, counter-screen for LRH-1 inverse agonist project, cell-based, luminescence, high throughput (AID 651611; in the data active = inhibition above about 28%); settings: StAR promoter luciferase reporter counterscreen, at 3.6 µM, active compounds read high
# [6] = biological target: Nuclear receptor subfamily 5 group A member 2 (Homo sapiens) (UniProt O00482); assay: LRH-1 (NR5A2) inverse agonists, retest, confirmation, cell-based, luminescence (AID 651613; in the data active = inhibition above about 42%;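 note: HEK293T cells co-transfected with LRH-1 and StAR promoter luciferase reporter; 0% = vehicle wells and 100% = parental cells lacking receptor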); settings: cell-based LRH-1 luciferase reporter, inverse agonism; at 3.6 µM; active compounds read high
# [7] = biological target: Steroidogenic factor 1 (Homo sapiens) (UniProt Q13285); assay: SF1 (NR5A1) inverse agonists, counter-screen for LRH-1 inverse agonist project, cell-based, luminescence, high throughput (AID 651614; in the data active = inhibition above about 44%;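 note: cells cotransfected with StAR promoter reporter and SF1 expression vector; 0% = vehicle on cells with receptor and 100% = vehicle on cells lacking receptor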); settings: cell-based SF1 luciferase reporter, at 3.6 µM, active compounds read high
# [8] = VP16 transactivation reporter inhibitors, counter-screen for LRH-1 inverse agonist project, cell-based, luminescence, high throughput (AID 651615; in the data active = inhibition above about 33%); settings: Gal4-VP16 luciferase reporter cells, at 3.6 µM, active compounds read high
# [9] = tested on: transactivating tegument protein VP16 (Human herpesvirus 1); assay: VP16 transactivation reporter inhibitors, counter-screen for SRC2 inhibitor project, cell-based, luminescence, single concentration (AID 652007; in the data active = inhibition above about 36%); settings: cell-based VP16 transactivation luciferase reporter, at 8.9 µM, active compounds read high
# [10] = biological target: Nuclear receptor coactivator 2 (Homo sapiens) (UniProt Q15596); assay: SRC2 coactivator transcriptional activity inhibitors, confirmation, cell-based, luminescence, HEK293, triplicate (AID 652008;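 active = mean inhibition above 46.5%, the solvent-only control mean plus 3 SD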;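 note: 0% = DMSO-treated cells and 100% = Gossypol at 36 µM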); settings: HEK293 GAL4-SRC2 luciferase reporter, at 8.9 µM, active compounds read high
# [11] = tested on: DAF-12 nuclear receptor (Heterodera glycines), GAL4-LBD fusion; assay: H. glycines DAF-12 receptor agonists, confirmation, cell-based, luminescence, HEK293, GAL4-LBD fusion (AID 743050;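 active = mean activation over triplicate wells above the hit cutoff derived from the earlier primary screen, cut at about 11% in these data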;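 note: 0% = DMSO low control and 100% = 2 mM sodium butyrate high control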); settings: HEK293 GAL4-hgDAF12 luciferase reporter, agonist mode; at 6.8 µM; active compounds read high; percent of butyrate response
# [12] = biological target: Oxysterols receptor LXR-beta (Homo sapiens) (UniProt P55055); assay: LXR agonists, Gal4 luciferase reporter, confirmation, counter-screen for hgDAF-12 agonist project, cell-based, luminescence, HEK293, H. glycines campaign (AID 743051;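 active = mean activation of the triplicate above a set limit carried over from the primary screen, none filed active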); settings: 24 h, at 6.8 µM, active compounds read high
# Sequence of Oxysterols receptor LXR-beta (Homo sapiens) (P55055 whole entry, looked up, the tested form may be a part): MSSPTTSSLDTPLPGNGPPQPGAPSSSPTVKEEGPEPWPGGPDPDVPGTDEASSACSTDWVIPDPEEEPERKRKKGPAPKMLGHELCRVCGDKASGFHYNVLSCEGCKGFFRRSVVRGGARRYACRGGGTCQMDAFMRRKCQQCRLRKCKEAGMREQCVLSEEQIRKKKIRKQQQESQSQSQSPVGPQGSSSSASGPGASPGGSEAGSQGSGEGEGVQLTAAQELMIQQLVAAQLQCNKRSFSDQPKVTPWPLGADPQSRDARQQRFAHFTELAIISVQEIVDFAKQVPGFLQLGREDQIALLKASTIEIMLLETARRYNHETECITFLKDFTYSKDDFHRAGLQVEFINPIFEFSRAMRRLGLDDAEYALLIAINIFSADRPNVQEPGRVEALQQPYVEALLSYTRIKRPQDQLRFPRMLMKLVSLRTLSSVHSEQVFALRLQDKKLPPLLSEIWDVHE
# Sequence of COUP transcription factor 2 (Homo sapiens) (P24468 whole entry, looked up): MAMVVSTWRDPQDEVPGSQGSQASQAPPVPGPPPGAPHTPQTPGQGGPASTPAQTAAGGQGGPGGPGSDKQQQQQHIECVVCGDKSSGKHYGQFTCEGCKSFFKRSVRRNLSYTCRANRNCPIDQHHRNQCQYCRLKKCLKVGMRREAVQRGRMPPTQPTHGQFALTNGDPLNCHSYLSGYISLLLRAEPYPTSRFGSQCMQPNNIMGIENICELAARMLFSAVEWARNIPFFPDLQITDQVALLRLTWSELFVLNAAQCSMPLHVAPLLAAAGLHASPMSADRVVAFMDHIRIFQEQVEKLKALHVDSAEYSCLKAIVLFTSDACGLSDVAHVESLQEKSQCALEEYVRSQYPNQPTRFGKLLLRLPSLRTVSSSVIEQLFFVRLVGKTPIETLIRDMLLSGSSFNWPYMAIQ
# Sequence of Nuclear receptor subfamily 5 group A member 2 (Homo sapiens) (O00482 whole entry, looked up): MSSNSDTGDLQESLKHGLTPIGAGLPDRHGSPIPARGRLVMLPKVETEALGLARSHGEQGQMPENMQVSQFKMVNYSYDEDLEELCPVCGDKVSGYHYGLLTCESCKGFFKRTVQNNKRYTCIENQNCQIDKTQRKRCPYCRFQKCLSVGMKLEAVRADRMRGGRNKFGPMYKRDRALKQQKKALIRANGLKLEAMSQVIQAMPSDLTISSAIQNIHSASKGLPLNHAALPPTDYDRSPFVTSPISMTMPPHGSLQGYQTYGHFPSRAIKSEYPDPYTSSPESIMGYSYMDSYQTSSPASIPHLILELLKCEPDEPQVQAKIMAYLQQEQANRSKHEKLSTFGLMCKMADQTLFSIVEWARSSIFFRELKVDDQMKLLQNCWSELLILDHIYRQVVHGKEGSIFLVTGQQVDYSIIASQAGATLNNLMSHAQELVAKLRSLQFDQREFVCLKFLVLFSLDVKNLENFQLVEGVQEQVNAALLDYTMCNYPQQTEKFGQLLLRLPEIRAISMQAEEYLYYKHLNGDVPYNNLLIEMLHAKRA
# Sequence of Photoreceptor-specific nuclear receptor (Homo sapiens) (Q9Y5X4 whole entry, looked up, the tested form may be a part): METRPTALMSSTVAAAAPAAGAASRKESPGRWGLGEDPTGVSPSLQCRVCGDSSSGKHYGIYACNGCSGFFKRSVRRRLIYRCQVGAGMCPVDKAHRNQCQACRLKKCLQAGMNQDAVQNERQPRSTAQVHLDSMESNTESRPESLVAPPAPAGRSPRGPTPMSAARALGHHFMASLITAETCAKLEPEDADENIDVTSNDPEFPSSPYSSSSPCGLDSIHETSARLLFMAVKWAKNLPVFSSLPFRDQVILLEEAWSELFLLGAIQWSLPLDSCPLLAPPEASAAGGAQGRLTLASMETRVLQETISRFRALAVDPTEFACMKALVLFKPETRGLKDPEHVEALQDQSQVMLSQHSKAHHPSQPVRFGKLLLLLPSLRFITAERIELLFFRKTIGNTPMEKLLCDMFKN
# Sequence of Steroidogenic factor 1 (Homo sapiens) (Q13285 whole entry, looked up, the tested form may be a part): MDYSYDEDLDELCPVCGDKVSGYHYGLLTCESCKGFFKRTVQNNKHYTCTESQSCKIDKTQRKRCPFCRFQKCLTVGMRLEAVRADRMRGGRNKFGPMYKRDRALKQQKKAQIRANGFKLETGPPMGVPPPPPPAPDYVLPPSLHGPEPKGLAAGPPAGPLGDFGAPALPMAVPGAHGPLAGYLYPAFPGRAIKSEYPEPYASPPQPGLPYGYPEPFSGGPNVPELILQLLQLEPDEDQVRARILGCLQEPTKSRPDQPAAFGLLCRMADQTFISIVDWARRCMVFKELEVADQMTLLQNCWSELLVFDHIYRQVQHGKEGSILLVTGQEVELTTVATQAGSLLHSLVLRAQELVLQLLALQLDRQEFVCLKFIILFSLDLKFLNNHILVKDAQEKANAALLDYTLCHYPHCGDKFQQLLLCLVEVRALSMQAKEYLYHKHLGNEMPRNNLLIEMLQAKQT
# Sequence of Nuclear receptor coactivator 2 (Homo sapiens) (Q15596 whole entry, looked up, the tested form may be a part): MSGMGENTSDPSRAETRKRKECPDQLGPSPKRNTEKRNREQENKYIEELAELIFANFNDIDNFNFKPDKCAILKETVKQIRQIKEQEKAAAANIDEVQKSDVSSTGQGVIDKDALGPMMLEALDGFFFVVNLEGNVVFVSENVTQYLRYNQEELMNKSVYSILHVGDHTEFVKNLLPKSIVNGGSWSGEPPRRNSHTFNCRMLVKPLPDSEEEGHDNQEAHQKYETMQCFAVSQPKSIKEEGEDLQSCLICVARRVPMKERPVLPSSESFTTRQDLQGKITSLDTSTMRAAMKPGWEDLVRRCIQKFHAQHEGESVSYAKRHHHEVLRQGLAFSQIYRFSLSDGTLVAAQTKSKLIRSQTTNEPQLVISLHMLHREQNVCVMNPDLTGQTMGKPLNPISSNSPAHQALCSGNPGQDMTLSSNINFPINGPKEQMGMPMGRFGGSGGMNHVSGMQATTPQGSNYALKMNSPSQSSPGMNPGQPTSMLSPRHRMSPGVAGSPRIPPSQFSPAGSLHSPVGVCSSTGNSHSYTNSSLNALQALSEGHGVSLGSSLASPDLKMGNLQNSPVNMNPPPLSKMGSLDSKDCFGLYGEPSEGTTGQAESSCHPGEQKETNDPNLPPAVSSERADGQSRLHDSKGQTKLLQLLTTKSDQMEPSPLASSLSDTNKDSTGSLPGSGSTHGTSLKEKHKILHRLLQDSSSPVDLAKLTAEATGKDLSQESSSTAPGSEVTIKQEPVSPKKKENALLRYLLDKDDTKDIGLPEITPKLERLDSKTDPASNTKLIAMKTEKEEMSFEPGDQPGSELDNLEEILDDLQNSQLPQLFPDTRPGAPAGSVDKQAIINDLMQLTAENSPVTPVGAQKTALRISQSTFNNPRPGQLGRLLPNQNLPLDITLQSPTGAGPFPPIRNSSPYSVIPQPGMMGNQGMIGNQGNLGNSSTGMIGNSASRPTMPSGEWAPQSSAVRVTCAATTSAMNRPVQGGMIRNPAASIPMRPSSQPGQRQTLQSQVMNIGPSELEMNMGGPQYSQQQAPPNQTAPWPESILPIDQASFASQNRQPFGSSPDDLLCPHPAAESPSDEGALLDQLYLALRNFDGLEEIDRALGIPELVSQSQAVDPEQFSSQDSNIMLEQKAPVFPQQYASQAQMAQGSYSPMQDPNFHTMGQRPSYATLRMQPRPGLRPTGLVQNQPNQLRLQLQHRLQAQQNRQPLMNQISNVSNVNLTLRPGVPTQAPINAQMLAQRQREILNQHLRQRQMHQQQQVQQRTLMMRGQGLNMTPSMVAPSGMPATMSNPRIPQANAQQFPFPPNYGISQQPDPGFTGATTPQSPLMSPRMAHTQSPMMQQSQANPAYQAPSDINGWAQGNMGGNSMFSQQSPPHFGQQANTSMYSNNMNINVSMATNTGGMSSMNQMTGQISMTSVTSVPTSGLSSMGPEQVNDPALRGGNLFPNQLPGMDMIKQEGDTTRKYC
structure (smiles),measurement,setting,value
COc1ccc(CC(=O)Nc2nc(-c3ccc(F)c(F)c3)cs2)cc1OC,inhibition,[1],98% (active)
same,inhibition,[2],81.8% (active)
same,inhibition,[3],2.71%
same,inhibition,[4],55.4% (active)
N#Cc1c(-c2ccccc2)nc(SCc2cccc(C(F)(F)F)c2)[nH]c1=O,inhibition,[1],43.6%
same,inhibition,[2],30.9%
Cc1cccc(NC(=O)c2ccc(COc3ccccc3[N+](=O)[O-])o2)n1,inhibition,[1],10%
same,inhibition,[2],26.1%
CN(Cc1cn(Cc2ccc(C(F)(F)F)cc2)nn1)C1CN(Cc2cn(Cc3ccc(C(F)(F)F)cc3)nn2)S(=O)(=O)C1 (stereo not drawn),inhibition,[1],86.8% (active)
same,inhibition,[2],63.3%
COc1ccc(CNc2ncnc3ccccc23)cc1,inhibition,[1],82.4% (active)
same,inhibition,[2],75.7% (active)
same,inhibition,[5],11.2%
same,inhibition,[6],63.6% (active)
same,inhibition,[7],55.6% (active)
same,inhibition,[8],62.8% (active)
same,inhibition,[3],0.55%
same,inhibition,[4],47.6% (active)
COc1ccccc1-n1nnnc1S(=O)(=O)Cc1ccc(Cl)cc1,inhibition,[1],10.2%
same,inhibition,[2],19%
same,inhibition,[5],41.7% (active)
same,inhibition,[6],51.6% (active)
same,inhibition,[7],40.4%
same,inhibition,[8],34.2% (active)
CCC(C)C(N=C1NS(=O)(=O)c2ccccc21)C(=O)N1CCC(C)CC1 (stereo not drawn),inhibition,[1],41%
same,inhibition,[2],-4.13%
CCC1(C)Cc2c(sc3[nH]c(=S)n(Cc4ccccc4)c(=O)c23)CO1 (stereo not drawn),inhibition,[1],70.9% (active)
same,inhibition,[2],34.4%
Clc1ccc(-n2nnnc2-c2cnc(-c3ccccn3)nc2-c2cccs2)cc1,inhibition,[1],24.1%
same,inhibition,[2],-8.49%
CCc1cc2c(NC3CCCC3)ncnc2s1,inhibition,[1],88.5% (active)
same,inhibition,[2],64%
same,inhibition,[3],5.31%
same,inhibition,[4],29.9%
COCCNc1nc(-n2nc(C)cc2C)nc2sc3c(c12)CCCC3,inhibition,[1],-8.21%
same,inhibition,[2],-32%
Cc1ccc(S(=O)(=O)N2CCN(c3ncnc4ccccc34)CC2)cc1,inhibition,[1],94.1% (active)
same,inhibition,[2],80.5% (active)
CN(C)C(=S)N=c1ssc(=S)n1Cc1ccco1,inhibition,[1],-16.6%
same,inhibition,[2],-46.1%
COc1ccc(C(=O)NC2CCCc3c2cnn3-c2cccc(C)c2C)c(OC)n1 (stereo not drawn),inhibition,[1],89.6% (active)
same,inhibition,[2],74.1% (active)
same,inhibition,[9],-6.55%
same,inhibition,[10],19.8%
Cc1csc(NC(=S)Nc2cccc(Cl)c2)n1,inhibition,[1],-131%
same,inhibition,[2],-129%
CC(=O)c1c(C)[nH]c(C(=O)COC(=O)c2cccc(S(=O)(=O)N(C)c3ccccc3)c2)c1C,inhibition,[1],23.8%
same,inhibition,[2],73.4% (active)
CCCCCc1c(-c2ccc(OC)c(OC)c2)ncn1CCc1ccccc1OC,inhibition,[1],73.5% (active)
same,inhibition,[2],35.4%
same,inhibition,[3],4.25%
same,inhibition,[4],25.6%
OC[C@@H]1CN(Cc2ccc(-c3ccccc3)cc2)C[C@H](n2cnc3c(NC4CCCC4)ncnc32)O1,inhibition,[1],94.9% (active)
same,inhibition,[2],78.4% (active)
same,inhibition,[3],4.62%
same,inhibition,[4],63.3% (active)
CSc1nsc(SC)c1NC(=O)OC1CCCCC1,inhibition,[1],-5.88%
same,inhibition,[2],-17.6%
O=C1C=C(c2ccnc3cc(Cl)ccc23)C[C@@H](c2ccc3c(c2)OCO3)C1,inhibition,[1],91.6% (active)
same,inhibition,[2],76.5% (active)
same,inhibition,[3],2.65%
same,inhibition,[4],44.8% (active)
Cc1cc(C(=O)NC2CCCc3c2cnn3-c2cccc(C)c2C)c(C)o1 (stereo not drawn),inhibition,[1],72.7% (active)
same,inhibition,[2],69.9%
same,inhibition,[3],-2%
same,inhibition,[4],26.8%
Cn1nccc1C(=O)NC1CCCc2c1cnn2-c1ccccc1F (stereo not drawn),inhibition,[1],93.7% (active)
same,inhibition,[2],86.2% (active)
same,inhibition,[3],1.97%
same,inhibition,[4],66.8% (active)
COc1cc(CC(=O)Nc2nc(-c3ccc(F)c(F)c3)cs2)cc(OC)c1OC,inhibition,[1],94.2% (active)
same,inhibition,[2],86.9% (active)
same,inhibition,[3],-0.07%
same,inhibition,[4],44.8% (active)
COc1ccc(-n2c(C)cc(C(=O)CSc3nnc(-c4cccs4)o3)c2C)cc1,inhibition,[1],61.9%
same,inhibition,[2],66.9%
same,inhibition,[9],20%
same,inhibition,[10],33.9%
same,inhibition,[3],0.72%
same,inhibition,[4],34.1%
Cc1ccnc(NC(=O)C2CCN(S(=O)(=O)c3c(C)c(C)cc(C)c3C)CC2)c1,inhibition,[1],83.3% (active)
same,inhibition,[2],21.8%
same,inhibition,[5],6.87%
same,inhibition,[6],36.1%
same,inhibition,[7],13.2%
same,inhibition,[8],21.5%
same,activation,[11],7.81%
same,activation,[12],0.16%
